The list is a sample of the results.
aSyn 5UTR act: Activators working through SNCA 5'UTR binding (MLPCN). alpha-synuclein 5'UTR reporter, activators screen. activity score, % (tested at 7.5 µM), hits read low. 300,000 tested, 7.1% active; in the data active = activity score below about -60%
The depositor's hits bear a star.

SMILES | aSyn 5UTR act
O=C(/C=C/c1ccc2ccccc2c1)c1ccoc1 | -123*
COCc1c(C(C)C)nc(C(C)C)c(/C=C/[C@@H](O)C[C@@H](O)CC(=O)O)c1-c1ccc(F)cc1 | 115
COc1cccc(CNc2ccc3c(c2)ncn3C(C)C)c1OC | -87*
Cc1c(C(=O)Nc2cccc3cccnc23)oc2ccccc12 | -118*
Nc1cccn2c(-c3ccc(Cl)cc3)cnc12 | -260*
COc1ccc(CCN2CC(C(=O)NCCc3ccccc3)CC2=O)cc1OC (stereo not drawn) | -97*
CN(/N=C/C=C/c1ccccc1)c1cc(=O)n(C)c(=O)[nH]1 | -65*
c1ccc2nc3c(nc2c1)OCC1CCCCN31 (stereo not drawn) | -91*
Cn1cnc2cc(NC(=O)c3ccco3)ccc21 | -71*
Cc1ccc(NC(=O)/C=C/c2cccs2)c([N+](=O)[O-])c1 | -161*
COC(=O)Nc1nnc(-c2ccccc2Cl)s1 | -94*
CC(=O)Nc1sc(N/N=C\c2ccc(O)cc2)nc1-c1cccs1 | -100*
O=C(Nc1ccon1)c1cc2c(s1)CCCCCC2 | -167*
CCC(C)c1ccc(NC(=O)C/C(C)=N/NC(=O)c2cnccn2)cc1 (stereo not drawn) | -63*
Cc1nnc2n(c1=O)N=C(c1ccc(Cl)cc1)CS2 | -93*
CC1(C)CN=C(N(Cc2ccccc2)C(=O)Nc2ccccc2)S1 | -154*
CC(C)c1nc(C#N)c(NN)o1 | -127*
O=C(NCCOc1ccccc1Cl)c1cc(F)c(F)cc1Cl | -123*
O=C(C[n+]1cc(-c2ccc(F)cc2)n2c1CCC2)Nc1nc(-c2ccccc2)cs1 | -89*
COc1cc(/C=C2\SC(=S)N(CCC(=O)NC3CCCC3)C2=O)cc(OC)c1OC | -71*
CCOc1ccc(/C=C\C(C)=N\O)cc1 | -150*
Cc1ccc(CNC(=O)C2(S(=O)(=O)c3ccccc3)CC=CC2)cc1 | -114*
CC(C)c1ccc(O)c(NC(=S)NC(=O)c2ccc3c(c2)OCO3)c1 | -124*
COc1ccc(C(=O)Nc2nc3ccccc3s2)c(OC)c1 | 79
CC(C)(C)Cc1nnc(NC(=O)CCc2ccccc2)s1 | -124*
SMILES | aSyn 5UTR act
O=c1[nH]c2ccccc2nc1/C=C/c1ccc(Cl)cc1 | -227*
CC(C)(C)n1ncc2c(=O)n(CC(=O)NC3CCCCC3)cnc21 | -108*
CN(N=Nc1cccc([N+](=O)[O-])c1)c1ccccc1 | -108*
Cc1cc(C)cc(C(=O)Nc2ccc(N3CCCC3)cc2)c1 | -120*
Brc1ccccc1-c1nnc(-c2cccnc2)o1 | -106*
Cc1ccc(C(=O)O/N=C(\N)c2ccc(Br)cc2)cc1C | -136*
O=C(Cc1c[nH]c2ccccc12)NCc1cccs1 | -63*
COc1ccc(Nc2c(-c3ccco3)nc3ccc(C)cn23)cc1 | -89*
Cc1ccc(NNc2c(C)nc3ccccc3nc2=O)cc1 | -112*
Cc1ccc(S(=O)(=O)n2nc(-c3ccc(Cl)cc3)nc2NCc2ccco2)cc1 | -96*
COc1ccc(NC(=S)NCCCCCC(=O)C[N+](=O)[O-])cc1 | -82*
Cc1cc(OCC(=O)N2CCOCC2)ccc1[N+](=O)[O-] | -76*
Cc1cccc(-c2nnc(NC(=O)c3ccco3)s2)c1 | -124*
CC1Cc2cc(/C(O)=C3/C(=O)C(=O)N(Cc4ccco4)C3c3cccs3)ccc2O1 (stereo not drawn) | -82*
COc1cc(/C=N/Nc2ccc3ccccc3c2)ccc1OC(=O)c1ccco1 | -76*
O=C(NC1CCCCCC1)c1cccs1 | -81*
CC1CCC/C(=C\Nc2ccc(O)cc2)C1=O (stereo not drawn) | -116*
CN(Cc1ccccc1)S(=O)(=O)c1ccc(C(=O)Nc2nnc(C3CC3)o2)cc1 | 60
Cc1cccc(NC(=O)c2c(C)nn(-c3ccccc3)c2Cl)c1 | -97*
Cc1cc(/C=N/n2cnnc2)c(C)n1-c1ccc(OCc2ccc(F)cc2)cc1 | -73*
CCOc1ccc2cc(/C=C/C(=O)c3ccco3)c(Cl)nc2c1 | -172*
Cc1cc(N/N=C/c2ccccc2[N+](=O)[O-])nc(-n2nc(C)cc2C)n1 | 57
CCOC(=O)C1CCN(C(=O)COc2ccc(Cl)cc2)CC1 | -75*
O=C(NC1CC1)c1ccc(-c2nc3ccccc3s2)s1 | 96
CC(=O)Nc1ccc(/C=C2\CCc3ccccc3C2=O)cc1 | -118*
SMILES | aSyn 5UTR act
O=C(Nc1ccc(Cl)cc1Cl)NC1CCCC1 | -74*
Cc1ccccc1OCCC(=O)Nc1ccc2c(C)cc(=O)oc2c1 | -64*
O=S(=O)(Cc1cc(-c2ccccc2Cl)no1)c1ccccc1 | -130*
CCCNC(=O)CCn1nc(-c2ccc(Cl)cc2)c2ccccc2c1=O | 82
COc1ccccc1NC(=O)COc1ccc2c(c1)OCO2 | -76*
O=C(NCc1cccs1)c1ccc(N2CCCCC2)nc1 | -131*
CCOc1ccc2nc(SCC(=O)NC3CC3)sc2c1 | -68*
CCOc1ccccc1NC(=O)n1ncc2c(C)cccc21 | -68*
Cc1cccnc1NC(=O)Nc1ccccc1 | -141*
CN(C)Cc1ccccc1Sc1ccc2c(c1)CCCC2 | 104
Oc1cccc(-c2nc3ccc4ccccc4c3c3c2CCC3)c1 | -137*
CC(OC(=O)CNC(=O)c1ccccc1F)C(=O)Nc1nc(-c2ccccc2)cs1 (stereo not drawn) | -104*
O=C(CSc1ccccn1)Nc1ccc2ccccc2c1 | -159*
Nc1n[nH]c(N)c1N=Nc1ccc2c(c1)OCO2 | -229*
CS(=O)c1ccccc1-c1nc(-c2ccc(Cl)cc2)no1 (stereo not drawn) | -143*
COCC1CCN(C(=O)c2ccc3oc(CCCc4ccccc4)nc3c2)C1 (stereo not drawn) | -95*
Fc1ccccc1COc1ccc(C(=S)N2CCCC2)cc1 | -96*
O=C(c1cc2ccccc2o1)N1CCCCCC1 | -64*
COc1ccc(-c2nnc(NC(=O)C(C)C)s2)c(OC)c1 | -101*
Cc1cc(-c2ccccc2)nc(N/N=C/c2ccccc2F)n1 | -160*
Cc1cc(C)c2nc(NCc3ccccc3O)sc2c1 | -118*
COc1ccc(NC(=O)C(=O)c2cn(CC(=O)N3CCCC3)c3ccccc23)c(OC)c1 | -86*
COc1ccc(NC(=S)Nc2cc(C)[nH]n2)cc1Cl | -125*
COc1ccc(CCNC(=O)c2ccc(Cl)cc2Cl)cc1OC | -99*
CCc1ccc(C(=O)NCc2cccs2)s1 | -63*
SMILES | aSyn 5UTR act
O=c1oc2ccc(Cl)cc2nc1/C=C(\O)c1cccs1 | -108*
CCOc1ccc(C(=O)COC(=O)c2c(-c3ccccc3)noc2C)cc1 | -63*
CS(=O)(=O)c1ccc(Cl)c(NC(=O)CCl)c1 | -88*
COc1cccc2cc(C(=O)NCc3ccccn3)c(=O)oc12 | -164*
O=C(Nc1ccc(O)c2c(=O)cc(-c3cccc(Cl)c3)oc12)c1cccc(Cl)c1 | 61
Cc1ccccc1C(=O)NC1CCCCCCC1 | -148*
O=c1c(-c2ccccc2)n[nH]c2ccccc12 | -87*
CCCCCOc1ccc(C(=O)CCN2CCOCC2)cc1 | -72*
COc1cccc2oc(-c3ccco3)cc(=O)c12 | -94*
CCOc1ccc(NC(=S)Nc2cc(OC)c(Cl)cc2OC)cc1 | -90*
O=C(Nc1ccc(-c2csc(Nc3ccccc3)n2)cc1)c1ccccc1 | -87*
Cn1cnc2cc(NC(=O)c3cccs3)ccc21 | -97*
O=C(Nc1nc2ccccc2s1)Nc1ccc(F)cc1F | -119*
O=[N+]([O-])c1ccccc1S(=O)(=O)c1ccccc1[N+](=O)[O-] | -62*
